The test system of this assay is Aedes aegypti neuropeptide Y-like receptor 7 (NPYLR7). Briefly: agonists of mosquito NPYLR7 receptor, primary screen, cell-based, Aedes aegypti, calcium fluorescence, mosquito biting behavior (AID 1259423).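 Further: 0% = vehicle and 100% = reference agonist at the receptor.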 To be noted: HEK293T NPYLR7/Galpha15, GCaMP6s calcium fluorescence, at 10 µM, stronger effect = higher value.
Where [1] appears, read: measured here: Max-Min RFU normalised activation.

Where “and” joins values, the source holds several entries; their conditions need not be identical. Identical values can stand only once. The whole screen tested about 270,000 compounds, of which about 410 (0.15%) were called active. No stated cut-off is given here; in the data, active means activation above about 40%; inactive means the rest, inconclusive results apart. Many of the other results were omitted from the sample, so actives are more common in it than they were. Where a structure was tested more than once in an assay, its records may differ in their call.

Take `COc1cc(C=C2C=c3c(O)cccc3=C2O)cc(Cl)c1O`: the activation was 203% (active). Moreover, under setting [1], the activation was 183%.

On to `CC1CNC(=O)CCN1Cc1ccc2cccc(Cl)c2n1` (configuration not stated), for which the activation was 8.75% (inactive). Under setting [1], the activation was 6.16%.

In the case of `CC(C)OCCCNC(=O)c1ccc(-c2cccc(C(F)(F)F)c2)s1`, the activation is -2.79% (inactive). Further, under setting [1], the activation is 5.92%.

For `CCCCN(C)C(=O)c1cnn(-c2ccccc2)c1`, the activation is 0.0336% (inactive). Moreover, the activation under setting [1] was -1.33%.

As for `C=CCN(Cc1csc(COc2ccc(C)c(C)c2)n1)C(=O)c1cccc(OC)c1`, the activation is -4.71% (inactive). The activation under setting [1] was 3.47%.

Take `COc1ccc(-c2cccc(-c3nnc(C)s3)c2)c(OC)c1`: the activation is 2.95% (inactive). For the same compound, the activation under setting [1] is 1.01%.

As to `C(=C\c1nn2c(CN3CCCCC3)nnc2s1)/c1ccccc1`, the activation is 1.3% (inactive). Also, the activation under setting [1] is 0.534%.

Consider `COc1ccc(C(=O)NCCn2ncc3c(=O)n(Cc4cccc(C)c4)cnc32)cc1`, for which the activation was -1.65% (inactive). Further, the activation under setting [1] was determined as -7.02%.

Regarding `CCN1CCN(CC(O)COc2ccc(CN3CCc4ccccc4C3)cc2OC)CC1` (configuration not stated), the activation is 3.88% (inactive). In addition, under setting [1], the activation was 3.04%.

`O=C(NCCCNC(=O)[C@H]1CCCN1C(=O)COc1ccc(Cl)cc1)c1ccc(F)cc1`: the activation was -0.263% (inactive). Moreover, the activation under setting [1] was 6.73%.

On to `COc1cc(OC)cc(C(NC(=O)Cn2ccccc2=O)c2nccn2C)c1` (configuration not stated), for which the activation is 5.09% (inactive). The activation under setting [1] is 2.46%.

In the case of `O=c1[nH]c(=O)n(Cc2cccc(OC(F)F)c2)cc1Cl`, the activation is 0.422% (inactive) and -19.6% (inactive). Further, the activation under setting [1] was -0.254% and -21%.

As to `Cc1csc(=O)n1CCC(=O)OC(C)C(N)=O` (configuration not stated), the activation was 1.77% (inactive). The activation under setting [1] is 0.428%.

Regarding `CCOC(C)c1noc(CNC2(c3noc(CC)n3)CCCC2)n1` (configuration not stated), the activation is 3.73% (inactive). Moreover, the activation under setting [1] was 1.21%.

Turning to `Cc1c(-c2ccccc2)c(=O)oc2c3c(ccc12)OCN(Cc1cccnc1)C3`, the activation is -8.96% (inactive). For the same compound, the activation under setting [1] came out at -15.9%.

On to `CC(=O)N1CCc2c(sc(NC(=O)c3cccs3)c2-c2nc3ccccc3s2)C1`, for which the activation was 3.8% (inactive). The activation under setting [1] was 5.03%.

Consider `Brc1ccc2nc(-c3ccccc3)c(NC3CCCCC3)n2c1`, for which the activation was -4.85% (inactive). For the same compound, the activation under setting [1] is 5.22%.

Regarding `O=C(NC1COC2(CCCCC2)C1)c1ccco1` (configuration not stated), the activation is -4.17% (inactive). Under setting [1], the activation came out at -7.46%.

For the compound `Cn1nc(C(=O)N2CCCC(COc3ccccc3F)C2)ccc1=O` (configuration not stated), the activation is 11.1% (inactive). For the same compound, the activation under setting [1] worked out at 4.67%.

With `Cc1cc2nc3c(=O)[nH]c(=O)nc-3n(C[C@H](O)[C@H](O)[C@H](O)CO)c2cc1C`, the activation was 71.4% (active). Further, under setting [1], the activation came out at 64.2%.

`c1csc(-c2nc(CSc3nnc(-c4cccs4)n3C3CC3)co2)c1`: the activation was -0.388% (inactive). Further, under setting [1], the activation is 7.96%.

As for `CCCC(C(=O)OCCN(CC)CC)(c1ccccc1)c1ccccc1`, the activation is 3.25% (inactive) and -1.52% (inactive) and 68.5% (active). Besides, the activation under setting [1] is -42.8% and -5.9% and 58.4%.

Consider `COc1ccc(CN(Cc2nc(C(=O)O)co2)C(C)c2ccccc2)c(OC)c1` (configuration not stated), for which the activation was 10.6% (inactive). Also, under setting [1], the activation was 6.62%.

Turning to `COc1ccc(CN(CC(O)COCC(C)C)CC2CCCO2)cc1OC` (configuration not stated), the activation is 1.65% (inactive). In addition, under setting [1], the activation amounted to 13.2%.

On to `COc1ccc(C(=O)NNc2nc3c(C)c(C)ccc3s2)cc1`, for which the activation was 3.57% (inactive). Also, the activation under setting [1] was -0.501%.

With `COc1ccc(C)c2sc(N(Cc3ccccc3)C(=O)c3ccc([N+](=O)[O-])o3)nc12`, the activation was 3.04% (inactive). Moreover, the activation under setting [1] is 0.795%.

With `CCc1ccc(C2C(C#N)C(=N)SC(=N)C2C#N)cc1` (configuration not stated), the activation was 0.645% (inactive). Further, the activation under setting [1] was -2.49%.

Turning to `CC1CN(c2ccc(/C=C(\C#N)c3nc4ccccc4[nH]3)o2)CC(C)O1` (configuration not stated), the activation was 81.4% (active). Also, the activation under setting [1] is 110%.

Regarding `Cn1nc(C(F)(F)F)cc1C(=O)N1CCCC(O)(CO)CC1` (configuration not stated), the activation is 3.25% (inactive). In addition, the activation under setting [1] is 1.85%.

On to `COc1ccc(CC(=O)OCc2ccc(COC(=O)Cc3ccc(OC)c(OC)c3)cc2)cc1OC`, for which the activation was -2.95% (inactive). The activation under setting [1] was -6.45%.

In the case of `CC1CCC(C(C)C)C(OCC(O)CN2CCN(CCO)CC2)C1` (configuration not stated), the activation is 0.73% (inactive). In addition, under setting [1], the activation is 22.3%.

As to `Cc1nc2c(=O)n(CC(=O)Nc3ccc(F)cc3)nc(-c3ccc(F)cc3)c2s1`, the activation is -3.19% (inactive). For the same compound, the activation under setting [1] is -5.39%.

Regarding `Cc1c(C(=O)NCc2ccc(C#N)cc2)sc(=O)n1Cc1ccc(C(=O)N(C)C)cc1`, the activation was 2.34% (inactive). In addition, the activation under setting [1] amounted to -0.426%.

Turning to `COc1ccc(NC(=O)C(C)SCc2cccc(C(F)(F)F)c2)cc1` (configuration not stated), the activation was -0.635% (inactive). In addition, the activation under setting [1] stood at -2.01%.

Take `O=C(Nc1ccc(C(F)(F)F)cc1)C1CCCN(c2ccc(-c3ccco3)nn2)C1` (configuration not stated): the activation is -4.36% (inactive). For the same compound, the activation under setting [1] was -8.71%.

Consider `CC(C)c1ccc(C(=O)NCc2ccccc2CS(=O)(=O)N2CCOCC2)cc1`, for which the activation is -3.68% (inactive). Also, the activation under setting [1] is -3.21%.

Take `O=C(c1ccco1)N(Cc1cccc(Cl)c1)CC1CC(c2ccccc2F)=NO1` (configuration not stated): the activation was -2.38% (inactive). Under setting [1], the activation is 16.5%.

With `COc1ccc(OC)c(S(=O)(=O)N2CCCC(c3nc4ccccc4s3)C2)c1` (configuration not stated), the activation was -8.36% (inactive). Moreover, under setting [1], the activation was -7.77%.

Take `O=P1(Nc2cc(C(F)(F)F)ccc2Cl)C=C(c2ccccc2)OC(c2ccccc2)=C1`: the activation was 52.5% (active). Under setting [1], the activation stood at 88.3%.

Regarding `CCOC(=O)C1CCN(C(=O)CC2CSc3nc4c(c(=O)n32)CCCC4)CC1` (configuration not stated), the activation was -0.315% (inactive). Further, under setting [1], the activation worked out at -2.68%.

Consider `CCN1C(=O)CSC1=C(C#N)C(N)=O`, for which the activation was 4.07% (inactive). Also, under setting [1], the activation was -0.252%.
